Rows were chosen to be rich in hits. Some 1.3% of all compounds tested hit in one or more screens of this group.
IL1B NFkB inh: blocks IL-1B driven NFkB nuclear translocation in HUVEC cells. HUVEC IL-1B NFkB p65 nuclear translocation imaging. hit rate 0.43% among 94,000. AID 796. inhibition, % at 2 µM;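 active = inhibition above about 30% together with a positive call from visual inspection of the well image, limit read from the data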;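 also: nuclear over cytoplasmic p65 intensity ratio measured by imaging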
IL1B NFkB pot: enhances IL-1B driven NFkB nuclear translocation; HUVEC IL-1B NFkB p65 nuclear translocation imaging; hit rate 0.3% among 94,000; activation, % at 2 µM;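 active = activation above 40%, about the mean plus 3 SD, also judged a hit on visual image review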;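 also: percent activation is computed from the nuclear over cytoplasmic p65 intensity ratio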
PTPN22 inh 2: blocks human PTPN22 phosphatase activity | AID 640 | inhibition, % at 2 µM | Q9Y2R2 | recombinant LYP catalytic domain, DiFMUP fluorescence | hit rate 0.21% among 96,000;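 active = inhibition at 2 µM at or above a set limit, the screen mean plus 3 SD, cut at about 24% in these data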
Target sequence (Q9Y2R2 whole entry, looked up, the tested form may be a part): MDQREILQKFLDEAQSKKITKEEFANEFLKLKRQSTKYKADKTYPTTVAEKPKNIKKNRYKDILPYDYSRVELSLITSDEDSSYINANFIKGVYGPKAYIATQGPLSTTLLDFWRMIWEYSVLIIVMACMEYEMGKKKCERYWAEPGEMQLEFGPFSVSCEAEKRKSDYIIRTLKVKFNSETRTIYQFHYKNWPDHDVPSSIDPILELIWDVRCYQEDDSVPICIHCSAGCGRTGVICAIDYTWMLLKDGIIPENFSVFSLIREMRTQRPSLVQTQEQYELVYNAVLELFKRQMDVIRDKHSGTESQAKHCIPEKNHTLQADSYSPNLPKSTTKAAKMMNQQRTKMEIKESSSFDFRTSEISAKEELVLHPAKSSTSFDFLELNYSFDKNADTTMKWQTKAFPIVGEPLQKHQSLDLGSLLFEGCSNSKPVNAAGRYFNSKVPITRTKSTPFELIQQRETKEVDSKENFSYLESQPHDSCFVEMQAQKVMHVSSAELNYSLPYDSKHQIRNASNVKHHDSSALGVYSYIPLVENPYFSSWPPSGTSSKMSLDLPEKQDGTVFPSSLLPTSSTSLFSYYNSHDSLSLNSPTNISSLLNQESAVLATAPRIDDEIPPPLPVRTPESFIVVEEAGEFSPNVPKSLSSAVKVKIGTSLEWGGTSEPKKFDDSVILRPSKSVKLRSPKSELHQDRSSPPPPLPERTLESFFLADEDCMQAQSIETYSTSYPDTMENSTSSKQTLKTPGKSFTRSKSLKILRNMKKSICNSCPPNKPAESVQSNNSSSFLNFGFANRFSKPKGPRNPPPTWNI
HUVEC tox IL1B: toxic to HUVEC cells under IL-1B stimulation; HUVEC cell count loss, Hoechst imaging, IL-1B stimulated; cell count reduction, % at 2 µM; hit rate 0.41% among 94,000; AID 845;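 active = cell count reduction more than 3 SD above the screen-wide mean, cut at about 70% in these data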
PTPN22 act: LYP (human) phosphatase activation; Q9Y2R2; recombinant LYP, DiFMUP fluorescence; 0 = plate median, 100 = signal doubled; activation, % at 2 µM; hit rate 0.11% among 96,000;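 active = activation at 2 µM above a set limit, the mean plus 5 SD, cut at about 37% in these data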
A number is an active result; 0 = inactive; - = not tested or not shown.

SMILES	IL1B NFkB inh	IL1B NFkB pot	PTPN22 inh 2	HUVEC tox IL1B	PTPN22 act
CC(C)(C)NS(=O)(=O)c1ccc(CCC(=O)NCc2cccnc2)cc1	0	0	0	0	0
N#CC(C(=O)OC1CCCCC1)c1nc2ccccc2nc1N1CCCCC1 (stereo unspecified)	0	0	0	0	0
FC(F)(F)c1ccccc1C1C2=C(Nc3ncnn31)c1ccccc1CCC2 (stereo unspecified)	0	0	0	0	0
COc1ccccc1/C=C\C=N\n1c(C2CCCCC2)n[nH]c1=S	0	0	25	0	0
CCOc1ccc(OCCSc2nc3ccccc3o2)cc1	42	0	0	0	0
COc1ccc(CNC(=O)Cn2nc(C(F)(F)F)c3c2CCC3)cc1	35	0	0	94	0
Oc1ccc(Nc2nc3ccccc3nc2Nc2ccc(O)cc2)cc1	0	0	0	0	0
CCOC(=O)N1CCC(NC(=O)C2CCN(C(=O)N3CC(C)Oc4ccccc43)CC2)CC1 (stereo unspecified)	0	0	0	0	0
Cc1ccc2nc(/C(C#N)=C\c3ccc([N+](=O)[O-])o3)[nH]c2c1	38	0	0	0	0
Cc1nn(C)c(Oc2ccc(Cl)cc2)c1C(=O)Nc1ccc(F)cc1F	0	0	0	0	0
COc1ccc(S(=O)(=O)Nc2cc(OC)c(NC(=O)c3ccco3)cc2OC)cc1	0	43	0	0	0
CCOC(=O)N1CCC(NC(=O)C2CCN(C(=O)N3CC(C)Oc4ccc(C)cc43)CC2)CC1 (stereo unspecified)	50	0	0	0	0
COc1ccc(C(=O)OCC2CC(c3ccccc3)N(C)O2)cc1 (stereo unspecified)	47	0	0	0	0
CCCCNC(=O)C1CCN(C/C(C)=C/c2ccccc2)CC1	0	0	0	0	0
CCOC(=O)CN1C(=O)C(Sc2n[nH]c(-c3ccc(O)cc3)n2)CCc2ccccc21 (stereo unspecified)	0	0	0	0	0
Cc1onc(-c2ccccc2Cl)c1C(=O)Nc1cccc(-c2cn3cccnc3n2)c1	94	0	0	85	0
Nc1nnc(SCC(=O)Nc2ccc(S(=O)(=O)N3CCOCC3)cc2)s1	0	0	26	0	0
COc1c(C)cc(Br)cc1C(=O)O	0	0	0	90	0
O=C(Nc1cccc2c1[nH]c1ccccc12)C(F)(F)F	0	0	0	0	0
C#CCOc1ccc(Br)cc1/C=N/O	46	0	0	0	0
O=C(CCC(=O)OC(C(=O)c1ccccc1)c1ccccc1)Nc1ccccc1 (stereo unspecified)	0	0	24	0	0
COC(=O)c1sc2cnccc2c1N	0	0	0	78	0
Cc1ccc(CCNC(=O)Cn2cccc2)cc1	98	0	0	88	0
O=C(c1ccccc1)c1nn(-c2ccc(Cl)cc2)cc1C(=O)c1cc2ccccc2oc1=O	0	0	0	0	0
C/C(=C\c1ccccc1)CN1CCC(C(=O)N2CCC(C)CC2)CC1	0	46	0	0	0
SMILES	IL1B NFkB inh	IL1B NFkB pot	PTPN22 inh 2	HUVEC tox IL1B	PTPN22 act
O=C(Nc1c(-c2ccccc2)nc2ccccn12)c1ccco1	0	0	0	94	0
NC(=O)CSc1nc2cc3c(cc2c(=O)n1CCCC(=O)NCc1ccc2c(c1)OCO2)OCO3	0	0	0	0	0
CCN1N=C(c2cc(Cl)sc2Cl)CSC1=O	0	0	0	0	0
c1ccc(OCCSc2nc3ccccc3o2)cc1	-	-	0	-	0
Cc1nn2c(N3CCN(C4CCCC4)CC3)cc(C(C)(C)C)nc2c1-c1ccccc1	0	0	0	82	0
COc1c(C)cc(Br)cc1C(=O)Nc1cccc(NC(=O)c2ccco2)c1	0	0	0	87	0
C#CCOc1ccc(Cl)cc1/C=N/O	0	0	0	0	0
CCc1c(C)sc2nc(C(C)C)nc(SCC(=O)N3CCc4ccccc4C3)c12	0	0	0	0	0
C(=C1/CCCC2=C1Nc1ncnn1C2c1ccccc1)/c1ccccc1 (stereo unspecified)	38	0	0	0	0
CCCOc1ccc(OCCSc2ncccn2)cc1	0	44	0	0	0
COC(=O)c1ccc(C(=O)OC)c(NC(=O)COC(=O)C2CC2C)c1 (stereo unspecified)	0	0	0	0	0
Cc1c(C(=O)OCC(=O)N2CC(=O)Nc3ccccc32)oc2ccc(Br)cc12	0	0	0	0	0
CC(C)(C)C(=O)/C(=C\c1ccc([N+](=O)[O-])cc1)n1cncn1	69	0	0	0	0
CC1CCN(c2nc3ccccc3nc2C(C#N)C(=O)OC2CCCCC2)CC1 (stereo unspecified)	97	0	0	92	0

Screens deposited in PubChem by Columbia University Molecular Screening Center.
